Screening results from PubChem.
Most compounds without a hit are left out; they make up all but 10% or so of the library.
NIH3T3 tox = kills NIH 3T3 cells. NIH 3T3 viability, CellTiter-Glo ATP luminescence, 48-72 h. Potency, µM (highest dose often 96.7 µM), usual class: inhibitors. 4.3% of 94,000 active; also: nearly all actives have a fitted effect of over 55% in size
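First NIH 3T3 cells are plated at 400 cells/well; next compound is pinned in; then plates incubate 48 or 72 hr at 37 °C; finally CellTiter-Glo is added and luminescence read after 10 min.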
GPT2 inh = blocks human glutamate pyruvate transaminase 2; 0.25% of 100,000 active; Potency, µM (highest dose often 57.7 µM), most hits filed as inhibitors; Recombinant GPT2, coupled pyruvate oxidase/HRP Amplex Red fluorescence; Q8TD30; also: nearly all actives have a fitted effect of over 60% in size
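GPT2 10ng/uL, a-KG 250uM, L-Ala 2mM, HEPES pH7.5 + 0.0001% Tween; 30 min RT. Then Amplex mix (PO/HRP/ThPP), 30 min RT dark, fluorescence. AOA 50uM used as positive control.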
Luciferase inh = inhibitors of firefly (Photinus pyralis) luciferase; purified P. pyralis luciferase, luminescence, biochemical; 2.5% of 76,000 active; Potency, µM (top dose mostly 115 µM), actives largely listed as inhibitors; also: nearly all actives have a fitted effect of over 65% in size
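Purified P. pyralis luciferase (10nM final) in 50mM Tris acetate pH 7.5, 10mM Mg acetate, 0.01% Tween-20, 0.05% BSA with 10uM D-luciferin and 10uM ATP. Compounds titrated qHTS. Luminescence imaged on CCD.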
hNpr1 antagonist = antagonists of human natriuretic peptide receptor Npr1; 1.6% of 76,000 active; P16066; Potency, µM (top dose mostly 46.3 µM), usual class: inhibitors; HEK293 hNpr1 GloSensor cGMP, ANP-stimulated luminescence; calls by dose curve; also: nearly all actives have a fitted effect of over 60% in size
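HEK293 cells stably expressing human Npr1 and cGMP GloSensor pGS-40F, loaded 2 h with 2% GloSensor reagent, given compound 30 min at room temperature. Luminescence read before and 20 min after 0.1 nM hNppA.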
HEK293 tox = kills HEK 293 cells. AID 1345083. 6.6% of 94,000 active. Potency, µM (highest dose often 115 µM), actives largely listed as inhibitors. HEK 293 viability, ATP luminescence (CellTiter-Glo), 48-72 h; also: nearly all actives have a fitted effect of over 60% in size
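Cytotoxicity was scored by loss of ATP-coupled luminescence (CellTiter-Glo) in HEK 293 cells. Compound treatment ran 48 or 72 hr at 37 degree Celsius, 5% CO2, 95% humidity.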
Large screens that a line does not name were inactive. Unless noted, calls follow the shape of the dose curve; as a rule, active = well fitted curve in the direction sought with a large enough effect; inconclusive = small, poorly fitted or top-dose-only effect, or another doubt; inactive = no such curve, though single readings can be large; an effect the other way counts as inactive or inconclusive.

Cc1noc(C)c1-c1cc2cc(C(C)C)oc2c(NCCN(C)C)n1	NIH3T3 tox 44.7µM, HEK293 tox 70.8µM
COc1ccccc1CCC(=O)N1CCC(Cc2nc(-c3ccc(F)cc3)no2)CC1	NIH3T3 tox inconclusive, hNpr1 antagonist inconclusive, HEK293 tox inconclusive
O=C1NCCOCCN(C(=O)Nc2ccc3c(c2)OCCO3)[C@@H]2CCCC[C@H]12	Luciferase inh 16µM
Cc1cc2nc(CO[C@H]3CN(Cc4ccc(S(C)(=O)=O)cc4)C[C@H]3F)[nH]c2cc1C	Luciferase inh 56µM, HEK293 tox inconclusive
COC(=O)N1CCC(c2nn(-c3ccccn3)c(=O)[nH]2)CC1	none (no result: Luciferase inh, hNpr1 antagonist)
Cc1cccc(N2CCN(C(=O)c3ccc4c(c3)N(C)C3CCCCCN3C4=O)CC2)c1 (stereo not drawn)	NIH3T3 tox inconclusive, HEK293 tox 40µM
Cc1ccc(CNC(=O)c2ccc3c(c2)CN(C2CCN(CC(C)C)CC2)CCO3)cc1	HEK293 tox inconclusive
COc1ccc(CN2C(=O)[C@@H]3C[C@@H](CN3Cc3ccccc3OC)Oc3ccccc32)cc1	none
COc1ccc(CN2Cc3[nH]cnc3C[C@H]2C(=O)NCc2ccc(C#N)cc2)c2ccccc12	NIH3T3 tox 79.4µM, HEK293 tox inconclusive
O=C(NCCCc1ccccc1)C1CCN(Cc2ccccc2-c2ccccc2F)CC1	NIH3T3 tox inconclusive, HEK293 tox 22µM (no result: GPT2 inh, Luciferase inh, hNpr1 antagonist)
O=C(CC1CCCCC1)N1CCCC(c2noc(COc3ccccc3)n2)C1 (stereo not drawn)	NIH3T3 tox 40µM, hNpr1 antagonist inconclusive, HEK293 tox inconclusive
CC(=O)Nc1ccc(-c2nnc3n2CCN(C(=O)c2ccc(C)cc2)C3)cc1	none (no result: GPT2 inh, Luciferase inh, hNpr1 antagonist)
O=C(NC1CCCN(c2cc(-c3ccccc3)[nH]n2)C1)c1c[nH]c2ccccc12 (stereo not drawn)	NIH3T3 tox inconclusive, GPT2 inh inconclusive, Luciferase inh 39.8µM, HEK293 tox inconclusive
COc1ccc(C(=O)N2CCC(N3C(=O)c4c(c(C)nn4-c4ccccc4)C3C(C)C)CC2)cc1 (stereo not drawn)	none (no result: GPT2 inh, Luciferase inh, hNpr1 antagonist)
COCCn1c(=O)c(C(=O)N2CCN(C(=O)c3ccc(F)cc3)CC2)nc2cccnc21	none (no result: Luciferase inh, hNpr1 antagonist)
COc1ccc(C(=O)NC[C@@H]2C=C(C)[C@H](Cc3nc4ccncc4[nH]3)C[C@H]2C(C)C)cc1	NIH3T3 tox inconclusive, HEK293 tox 89.1µM
CC(C)CCN1CCc2ncc(C(=O)NCCOc3ccccc3)n2CC1	NIH3T3 tox inconclusive, HEK293 tox 28µM
COc1ccc(CN2CCn3c(nn(-c4ccc(OC)cc4)c3=O)C2)cc1	none (no result: Luciferase inh, hNpr1 antagonist)
O=C(Nc1cccc(Cl)c1)c1cn2cc(-c3ccc(C(F)(F)F)cc3)sc2n1	none (no result: Luciferase inh, hNpr1 antagonist)
CC(C)(N)C(=O)N1CCN(c2nc(-c3ccccc3)nc3c2CCC3)CC1	NIH3T3 tox inconclusive, HEK293 tox 50µM
CN(Cc1ccccc1)Cc1cn([C@H]2CO[C@H]3[C@@H]2OC[C@@H]3NS(=O)(=O)c2cccc3cccnc23)nn1	GPT2 inh 4.47µM
CCOCCNC(=O)C1CCCN1Cc1cccc(-c2ccc(C)c(Cl)c2)c1 (stereo not drawn)	NIH3T3 tox 14.1µM, HEK293 tox inconclusive (no result: GPT2 inh, Luciferase inh, hNpr1 antagonist)
COc1ncccc1-c1cnc2n[nH]c(-c3ccccc3)c2n1	NIH3T3 tox 50µM, HEK293 tox 71µM
CC1=C(C(=O)Nc2ccccc2)C(c2cc(C)ccc2C)N2C(CC(=O)N3CCCC3)=CSC2=N1 (stereo not drawn)	NIH3T3 tox inconclusive, hNpr1 antagonist inconclusive, HEK293 tox 32µM
CCC(c1cccs1)N1C(=O)[C@H]2CN(S(=O)(=O)c3ccc4c(c3)CCC4)C[C@H]2C1=O (stereo partly drawn)	none
Cc1cc(-c2cc(-c3ccccn3)nc3c(C)noc23)ccn1	NIH3T3 tox inconclusive, HEK293 tox inconclusive
COc1ccccc1-c1[nH]nc2ncc(-c3c(C)noc3C)nc12	NIH3T3 tox inconclusive, GPT2 inh inconclusive, HEK293 tox 89µM
COCCn1ccc2c(C3=CCOCC3)nc(-c3cccc4cn[nH]c34)cc21	NIH3T3 tox inconclusive, GPT2 inh inconclusive, HEK293 tox 79µM
COc1ccc(-c2nnc(C[C@@H]3C[C@@H](C(C)C)[C@H](CNC(=O)c4cnccn4)C=C3C)o2)cc1	HEK293 tox inconclusive
Cc1cnn(Cc2cc(C(=O)N3CC[C@@H](n4c(=O)n(C)c5cccnc54)C3)no2)c1	none (no result: Luciferase inh, hNpr1 antagonist)
Cc1cc(C)cc(-c2ccc(CN3CCCC(NC(=O)C4CCCC4)C3)cc2)c1 (stereo not drawn)	none (no result: Luciferase inh, hNpr1 antagonist)
O=C(NCCc1cnc[nH]1)c1cc(-c2ccccc2F)cc2c1OCCN2Cc1cccnc1	NIH3T3 tox inconclusive, HEK293 tox inconclusive
COc1cccc(-c2cc(-c3c(C)noc3C)cc3c2C(=O)N(C)C3)c1OC	NIH3T3 tox inconclusive, HEK293 tox inconclusive
Cc1ccc(C)c(C(O)Cn2ccn3nc(-c4cccs4)cc3c2=O)c1 (stereo not drawn)	HEK293 tox inconclusive
O=c1ncn(CC2CC2)c2ccc(-c3ccc(F)cc3F)nc12	NIH3T3 tox 100µM
O=C(NCc1ccccc1)C1CCCN(c2nccc(Nc3ccccc3F)n2)C1 (stereo not drawn)	NIH3T3 tox 32µM, HEK293 tox 18µM (no result: Luciferase inh, hNpr1 antagonist)
CC1=C[C@@H](CNC(=O)c2ccccc2)[C@H](C(C)C)C[C@H]1Cc1nc2ccncc2[nH]1	NIH3T3 tox inconclusive, hNpr1 antagonist inconclusive, HEK293 tox 79.4µM
O=C(NCCCc1ccccc1)C1CCN(c2nccc(Nc3ccccc3F)n2)CC1	NIH3T3 tox inconclusive, HEK293 tox 35µM (no result: Luciferase inh, hNpr1 antagonist)
O=C1NCc2ccccc2CC12CCCN2Cc1cccc(O)c1 (stereo not drawn)	none (no result: Luciferase inh, hNpr1 antagonist)
COc1ccc(C(=O)N2CCN(c3nccc(Nc4ccccc4Cl)n3)CC2)cc1	NIH3T3 tox inconclusive, HEK293 tox inconclusive (no result: Luciferase inh, hNpr1 antagonist)
O=C(Cc1ccccc1)NC1CCN(c2ccc3nnc(C4CC4)n3n2)C1 (stereo not drawn)	none (no result: GPT2 inh, Luciferase inh, hNpr1 antagonist)
CC(C(=O)NCc1ccccc1)C1CCOCC1 (stereo not drawn)	none
COC(=O)NC1CCCN(Cc2ccc(-c3cccc(OC)c3)cc2)C1 (stereo not drawn)	NIH3T3 tox inconclusive, HEK293 tox 45µM (no result: Luciferase inh, hNpr1 antagonist)
O=C1[C@@H]2C[C@@H](CN2CC2CC2)Oc2ccccc2N1Cc1ccc(OC(F)(F)F)cc1	NIH3T3 tox 39.8µM, hNpr1 antagonist inconclusive, HEK293 tox 56.2µM
COc1ccc(-c2cc(N3CCN(C(=O)Cc4ccc(F)cc4)CC3)n[nH]2)cc1	none
CC(C(=O)NCc1ccccc1)N1C(=O)COc2ccc(C(=O)COc3ccc(Cl)cc3)cc21 (stereo not drawn)	NIH3T3 tox inconclusive, HEK293 tox 89µM
CCc1nc2nccc(-c3cc(OC)c(OC)c(OC)c3)n2n1	NIH3T3 tox inconclusive
